Screens (PubChem BioAssay)
Rab9 prom act: activators of Rab9 promoter. Huh7 Rab9 promoter-luciferase reporter, luminescence, 24 h. AID 485297. actives 2.8% (n = 320,000). Potency, µM (highest dose often 9.22 µM), for inactives: at the top dose activation, negative = inhibition, actives largely listed as activators; note: % of control where 0% means no effect; nearly all actives have a fitted effect of over 60% in size
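Using Huh7 cells stably transfected with Rab9 promoter–luciferase, compounds were incubated 24 h at 37 °C, 5% CO2; luciferase luminescence was read 10 min after reagent addition.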
ELG1 genotox: genotoxicity induction in ELG1-luciferase HEK293T cells; actives 1.3% (n = 330,000); Potency, µM (series often up to 46 µM), for the others: top-dose activity change, positive = activation, usual class: activators; HEK293T ELG1-luciferase reporter, luminescence, 16 h; note: % of control where 0% means no effect; nearly all actives have a fitted effect of over 60% in size
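ELG1-luciferase HEK293T cells, 2,000/well; compound pinned in; 16 hr, 37 °C, 5% CO2; ONE-Glo, 30 min RT; luminescence on CCD imager.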
FLuc counter: counter-screen for miR-21 project: firefly luciferase inhibitors or activators | P08659 | purified FLuc, Km substrates, luminescence inhibition | Potency, µM (doses to about 57.5 µM), without a hit: top-dose activity change, negative = inhibition, most hits filed as inhibitors | actives 6.9% (n = 360,000) | AID 588342;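 note: plate controls were vehicle for no effect and reference inhibitor for full effect; nearly all actives have a fitted effect of over 55% in size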
Target sequence (P08659 whole entry, looked up): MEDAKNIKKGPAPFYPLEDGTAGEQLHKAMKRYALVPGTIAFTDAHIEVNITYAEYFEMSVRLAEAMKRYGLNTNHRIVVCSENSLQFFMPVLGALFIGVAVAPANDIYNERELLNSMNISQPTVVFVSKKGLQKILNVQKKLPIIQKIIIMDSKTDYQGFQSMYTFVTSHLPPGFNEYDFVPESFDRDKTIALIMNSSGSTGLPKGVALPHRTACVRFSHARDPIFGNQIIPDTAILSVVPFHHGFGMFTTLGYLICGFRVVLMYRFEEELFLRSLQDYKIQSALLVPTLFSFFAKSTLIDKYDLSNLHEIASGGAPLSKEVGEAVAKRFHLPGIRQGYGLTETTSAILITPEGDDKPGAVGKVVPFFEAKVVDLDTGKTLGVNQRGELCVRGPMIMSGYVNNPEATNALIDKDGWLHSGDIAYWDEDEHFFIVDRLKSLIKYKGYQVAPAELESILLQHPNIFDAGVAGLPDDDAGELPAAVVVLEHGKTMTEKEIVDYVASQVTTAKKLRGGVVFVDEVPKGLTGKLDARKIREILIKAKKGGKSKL
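Purified P. pyralis luciferase (10nM final) with 10uM D-luciferin and 10uM ATP (Km levels) in 50mM Tris acetate pH 7.5, 10mM Mg acetate, 0.01% Tween-20, 0.05% BSA; qHTS 6-point titration, ~60 µM downward; luminescence read.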
SMN2 splice enh: enhancers of SMN2 splice variant expression. HEK293 SMN2-luciferase splicing reporter, luminescence, 30-36 h. Potency, µM (doses to about 46.1 µM), without a hit: top-dose activity change, positive = activation, most hits filed as activators. actives 2.8% (n = 210,000). AID 1458; note: % of control where 0% means no effect; nearly all actives have a fitted effect of over 55% in size
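qHTS luciferase splicing reporter: luminescence rises when SMN2 exon 7 is included in transfected HEK293 cells. Compound exposure lasted 30-36 h at 37C, with 4.5 mM final sodium butyrate as control, followed by a ONE-Glo read.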
NPC1 prom act: NPC1 promoter activation | Potency, µM (highest dose often 9.22 µM), for the others: at the top dose activation, usual class: activators | AID 485313 | Huh7 NPC1 promoter luciferase reporter, 24 h | actives 2.4% (n = 320,000); note: % of control where 0% means no effect; nearly all actives have a fitted effect of over 60% in size
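Luminescence from an NPC1 promoter-driven luciferase reporter in stably transfected Huh7 cells was measured after 24 h compound treatment at 37 °C, followed by 10 min ambient incubation with luciferase detection reagent.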
KinaseGlo FLuc: Kinase-Glo luciferase inhibition (counter-screen); actives 0.28% (n = 200,000); Potency, µM (series often up to 38.3 µM), for inactives: at the top dose activity change, negative = inhibition, usual class: inhibitors; Q27757; Kinase-Glo luciferase, ATP luminescence, 8 min; note: % is set by controls: 0 for no effect and ±100 for the full control effect; nearly all actives have a fitted effect of over 60% in size
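Luminescence was the read-out, taken after 8-minute incubation at ambient temperature. Luciferase turned over luciferin with 10 uM ATP in imidazole pH 7.2 buffer containing KCl, MgCl2, Tween 20 and BSA.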
An asterisk follows results filed as active; [ ] = remark or other dose. Sampled rows, rich in hits. Any-hit rate of the full collection: about 7.3%. Calls come from the whole dose curve; as a rule, active = well fitted curve in the direction sought with a large enough effect; inconclusive = small, poorly fitted or top-dose-only effect, or another doubt; inactive = no such curve, though single readings can be large; an effect the other way counts as inactive or inconclusive. Potency is the fitted concentration of half-maximal effect.

Screening Cc1ccc(NC(=O)CNC(=O)Cc2cccc3ccccc23)nc1 returned Rab9 prom act -0.4%, ELG1 genotox -4.2%, FLuc counter -5.2% and NPC1 prom act 0.8%.
Screening CC(C)(C)c1ccc(C(=O)NNC(=S)NC(=O)c2cccnc2)cc1 returned Rab9 prom act 4.1%, ELG1 genotox -0.6%, FLuc counter 19µM* and NPC1 prom act 3.1%.
Screening CCCOc1ccc(CSc2n[nH]c(C)n2)cc1 returned Rab9 prom act 2.82µM*, ELG1 genotox inconclusive, FLuc counter 19µM* and NPC1 prom act 2.82µM*.
Screening CC(=O)Nc1cc(C(C)(C)C)c(O)c(C(C)(C)C)c1 returned Rab9 prom act 1.2%, ELG1 genotox 1.2%, FLuc counter 6.6%, SMN2 splice enh 2.0%, NPC1 prom act -4.0% and KinaseGlo FLuc 1.4%.
For Cc1ccc(C(=O)Nc2ccc3c(c2)OCO3)cc1S(=O)(=O)N1CCOCC1 the results were Rab9 prom act 29.1%, ELG1 genotox -0.1%, FLuc counter inconclusive and NPC1 prom act inconclusive.
CCC(CC)NC(=O)c1cccc(NC(=O)C(C)C)c1 was read as Rab9 prom act -1.3%, ELG1 genotox -0.5%, FLuc counter -0.3%, SMN2 splice enh inconclusive, NPC1 prom act -1.4% and KinaseGlo FLuc 1.5%.
For O=c1c2ccccc2nc2sc(Nc3ccc(F)cc3)nn12 the results were Rab9 prom act inconclusive, ELG1 genotox 10.3µM*, FLuc counter inconclusive and NPC1 prom act 2µM*.
`CC(=O)NC1C(=O)N(CCN2CCOCC2)c2ccc(C)cc21` (centres undefined) gave Rab9 prom act 11.4%, ELG1 genotox -1.1%, FLuc counter 21.3µM* and NPC1 prom act -8.2%.
Screening CC(C)(C)Cc1nnc(NC(=O)c2ccc3c(c2)OCO3)s1 returned Rab9 prom act 2.24µM*, ELG1 genotox inconclusive, FLuc counter inconclusive and NPC1 prom act 2.24µM*.
`O=C(Nc1noc2ccccc12)c1c(F)cccc1F` gave FLuc counter 7.57µM* and SMN2 splice enh 22.4µM*.
For C(=N\Nc1nc2ccccc2s1)/c1ccco1 the results were Rab9 prom act 1.26µM*, ELG1 genotox inconclusive, FLuc counter 1.2µM*, SMN2 splice enh 1.58µM*, NPC1 prom act 2.24µM* and KinaseGlo FLuc 4.0%.
Screening COc1cc(CN(C(=O)COc2ccc(F)cc2)c2ccccn2)cc(OC)c1OC returned FLuc counter -1.2%.
Screening COc1ccc(NC(=O)CCNS(=O)(=O)c2ccc3c(c2)CC(C)N3C(C)=O)cc1 (centres undefined) returned Rab9 prom act -6.9%, ELG1 genotox -1.6%[9.26 µM], FLuc counter -0.6% and NPC1 prom act -1.0%.
`Cc1ccc(N2CCN(C(=O)N3CCOCC3)CC2)cc1C` gave Rab9 prom act -0.3%, ELG1 genotox 0.6%, FLuc counter -0.6%, NPC1 prom act -1.4% and KinaseGlo FLuc 2.6%.
C=CCOC(=O)/C(=C/c1cccc2ccccc12)NC(=O)c1ccccc1 was read as Rab9 prom act 19.8%, ELG1 genotox 9.6%, FLuc counter 19µM*, SMN2 splice enh inconclusive, NPC1 prom act 10.2% and KinaseGlo FLuc -0.5%.
CCc1ccc(Nc2cc(C(=O)NCCCN3CCOCC3)c3ccccc3n2)cc1 was read as Rab9 prom act 6.8%, ELG1 genotox -11.8%, FLuc counter 19µM*, SMN2 splice enh -6.0%, NPC1 prom act -0.8% and KinaseGlo FLuc -4.4%.
Screening Cc1ccc(CNC(=O)CC2Nc3c4ccccc4nc(=S)n3C2=O)cc1 (centres undefined) returned Rab9 prom act -4.5%, ELG1 genotox -4.8%, FLuc counter 2.7%, SMN2 splice enh 6.7%, NPC1 prom act -8.6% and KinaseGlo FLuc -0.6%.
COc1cc(/C=C/C(=O)OCC(=O)Nc2cc(S(=O)(=O)N3CCOCC3)ccc2Cl)cc(OC)c1OC was read as ELG1 genotox -1.5%.
CCOc1ccc(C(=O)NCC2OCCc3ccccc32)cc1 (centres undefined) was read as Rab9 prom act 12.6%, ELG1 genotox 4.5%, FLuc counter 16.9µM*, SMN2 splice enh 24.0%, NPC1 prom act 8.2% and KinaseGlo FLuc -7.9%.
Cc1ccc(C(=O)CCC(=O)OCC(=O)Nc2nnc(-c3ccccc3)o2)cc1 was read as Rab9 prom act -6.2%, ELG1 genotox 0.4%, FLuc counter inconclusive and NPC1 prom act 1.5%.
`O=C(NCCc1ccccc1)C(=O)Nc1nccs1` gave Rab9 prom act 27.6%, ELG1 genotox 16.0%, FLuc counter -15.5%, SMN2 splice enh inconclusive, NPC1 prom act 21.4% and KinaseGlo FLuc -1.9%.
CC(=O)N1CCN(S(=O)(=O)c2cccc(C(=O)OCC(=O)NC(=O)c3cccn3C)c2)CC1 was read as Rab9 prom act -7.1%, ELG1 genotox 0.0%, FLuc counter 2.1%, SMN2 splice enh -4.6%, NPC1 prom act -0.1% and KinaseGlo FLuc -2.0%.
COc1cc(/C=N/NC(=O)c2ccc3c(c2)OCCO3)c(Br)c(Br)c1O was read as Rab9 prom act -1.0%, ELG1 genotox 9.4%, FLuc counter 9.53µM* and NPC1 prom act 0.6%.
COc1ccc(/C=N/NC(=O)c2ccc3c(c2)OCCO3)cc1[N+](=O)[O-] was read as Rab9 prom act -1.3%, ELG1 genotox 11.8%, FLuc counter 1.4%, SMN2 splice enh -5.7%, NPC1 prom act 7.9% and KinaseGlo FLuc 0.3%.
`C/C(=N\NC(=O)C1CC1(C)c1ccccc1)c1ccco1` (centres undefined) gave Rab9 prom act -4.4%, ELG1 genotox -3.6%, FLuc counter 4.2%, SMN2 splice enh -23.1%, NPC1 prom act -0.1% and KinaseGlo FLuc -4.8%.
For COc1cc(NC(=O)c2cc3nc(C)cc(C)n3n2)c(OC)cc1Cl the results were Rab9 prom act 1.26µM*, ELG1 genotox inconclusive, FLuc counter 3.01µM*, SMN2 splice enh 11.2µM*, NPC1 prom act 2.51µM* and KinaseGlo FLuc 1.9%.
For C=C(C)c1cccc(C(C)(C)NC(=O)N2CCN(c3ccccn3)CC2)c1 the results were Rab9 prom act 3.5%, ELG1 genotox -3.0%, FLuc counter 0.4%, SMN2 splice enh -21.0%, NPC1 prom act 1.6% and KinaseGlo FLuc -1.9%.
